Inconclusive results are not listed. A number with no mark means an inactive call. Active and inactive are the calls of the source. The call rests on the fitted dose curve; in most records, active means well fitted activation curve with a large enough effect; inconclusive means small, poorly fitted or top-dose-only effect; inactive means flat fitted curve, though single readings scatter.
Potency means the concentration at half of the fitted maximal effect.

A short description of the test: qHTS Assay for NPC1 Promoter Activators: Initial hit validation from the primary screen.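 On activity, positive = activation: reporter driven by the mutant form of the NPC1 promoter; % of control where 0% means no effect.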 The settings on record: Huh7 NPC1 promoter-luciferase reporter, luminescence, 24 h; series mostly up to 46.1 µM; activity, positive = activation: at the top concentration. Put shortly: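 Promoter activation measured as luciferase luminescence (Amplite reagent, 10 minutes ambient) after 24 hours' compound exposure at 37C. Cells: NPC1-luciferase Huh7, 1500 per well, reduced-serum OP-MEM I plus 10% FBS.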
On to `CC1(C)CC(=O)c2c(O)c(-c3ccccc3)c(=O)n(-c3ccccc3)c2C1`, for which the “activity, positive = activation” value is 4.96%. For `Cc1csc(NC(=O)CSc2nnc(-c3ccncc3)o2)n1`, the Potency is 15800 nM (active). As for `Cc1ccc2nc(Nc3ccc(Cl)cc3)c3nncn3c2c1`, the “activity, positive = activation” value was 4.35%. On the same count and under the same terms, for `COc1ccc(-n2c(N)c(C(=O)NCc3ccco3)sc2=S)cc1` the value was -0.661%; for `C=CCn1c(C)nnc1SCC(=O)Nc1nccs1`, 8.91%.

For the compound `COc1cccc(C2Nc3ccccc3NC3=C2C(=O)CC(C)(C)C3)c1` (centres undefined), the “activity, positive = activation” value was 8.81%. Consider `Cc1noc(/C=C/N(C)C)c1S(=O)(=O)N1CCCC(C(=O)N2CCCCC2)C1` (centres undefined), for which the “activity, positive = activation” value was -1.11%.

Consider `CCCOC(=O)Cn1cnc2scc(-c3ccc(OC)cc3)c2c1=O`, for which the “activity, positive = activation” value was -5.85%. In the case of `O=CN1CCN(C(=O)c2ccccc2Cl)CC1`, the “activity, positive = activation” value is 4.57%. On the same count and under the same terms, for `Brc1ccccc1-c1nnc(CSc2nnc3sc4ccccc4n23)o1` the value was 11.6%. Consider `CCOC(=O)CSc1nc2cc(C)ccc2cc1C#N`, for which the Potency is 499 nM (active).

On to `O=C(CSc1nnc(-c2ccc([N+](=O)[O-])cc2)o1)Nc1ccccn1`, for which the Potency was 628 nM (active). Turning to `COc1ccccc1NC(=S)NCc1ccc(Cl)cc1`, the “activity, positive = activation” value was 1.66%.

As to `CC(C)(C)C(=O)N/C(N)=N/c1nc2ccccc2o1`, the Potency was 499 nM (active). As to `Cn1c(SCc2ccccc2)nnc1-c1cnccn1`, the Potency was 15800 nM (active).

For `COc1ccc(-c2csc(Nc3ncccn3)n2)cc1C`, the Potency is 250 nM (active). In the case of `O=[N+]([O-])c1cnccc1Nc1ccc(F)cc1`, the “activity, positive = activation” value was 9.68%. Consider `Nc1nc(SCCO)[nH]c(=O)c1NC(=O)c1ccco1`, for which the “activity, positive = activation” value is 2.14%. For the compound `Cc1ccc(S(=O)(=O)N2CCN(c3cnn(C)c(=O)c3Cl)CC2)cc1`, the “activity, positive = activation” value was -3.18%.

On to `CCOc1ccc(S(=O)(=O)NCc2ccccc2)cc1C(N)=O`, for which the “activity, positive = activation” value was -4.97%.

In the case of `O=C(CSc1nnc(-c2ccccn2)o1)Nc1ccccc1Cl`, the Potency is 1250 nM (active).

For `COCCn1c(SCc2ccc(C(=O)OC)o2)nc2cc(Cl)ccc2c1=O`, the “activity, positive = activation” value was -11%. Take `O=S(=O)(c1cccs1)N1CCN(c2ncccn2)CC1`: the “activity, positive = activation” value is -1.21%. For `O=C(CSc1nnc(-c2ccccc2)o1)Nc1ccccc1F`, the Potency was 250 nM (active). Regarding `CCOc1ccc(CNC(=O)C2CCCN(S(C)(=O)=O)C2)cc1OC` (centres undefined), the “activity, positive = activation” value was 8.81%. For the compound `CCOCC(=O)Nc1c(C(=O)Nc2ccc3c(c2)OCCO3)oc2ccccc12`, the Potency is 888 nM (active). Take `COc1ccc2oc(=O)c(C(=O)NC(C)c3ccccc3)cc2c1` (centres undefined): the “activity, positive = activation” value was 7.72%. Regarding `CC(=O)[C@@H]1[C@@H](C(=O)c2ccc(C)cc2)[C@]2(C(=O)Nc3ccccc32)[C@H]2C=Cc3cc(F)ccc3N12`, the “activity, positive = activation” value is 3.97%. Consider `CCc1cc(C(=O)Nc2ccccc2)cs1`, for which the Potency is 2230 nM (active). Consider `CCCCn1c(Nc2ccc(OC)cc2)nc2ccccc21`, for which the “activity, positive = activation” value is 8.4%.

As for `Cc1ccc(C#N)c(SCC(=O)Nc2nccs2)n1`, the Potency was 1120 nM (active). As for `O=C(NC1CCCC1)C(c1ccc(F)cc1)N(C(=O)c1csnn1)c1ccccc1` (centres undefined), the “activity, positive = activation” value is 1.96%. Take `COc1ccc(C2(CNC(=O)/C=C/c3ccco3)CCCC2)cc1OC`: the “activity, positive = activation” value is -3.56%. Still for that read-out and setting: next, `CCN(Cc1nc2cc(Cl)ccc2c(=O)[nH]1)C(=O)C1CC(=O)N(c2cccc3ccccc23)C1` (centres undefined): -2.69%.

For the origin of these results see PubChem BioAssay AID493203 (National Center for Advancing Translational Sciences (NCATS), 2011).
